Some test systems named below: NCI-H23 lung; NCI-H226 lung; NCI-H322M lung; HOP-62 NSCLC; NCI-H460 lung; HOP-92 NSCLC; NCI-H522 lung; A549/ATCC NSCLC; 786-0 renal; COLO 205 colon.
Assay in all cases: NCI-60 one-dose screen, 48 h (100 = growth as untreated, 0 = no growth, -100 = all killed)
Holding throughout (settings): 10 µM unless noted

Each structure is given as a SMILES string. The panel holds about 83,000 compounds, 20% with a hit somewhere; the sample as a whole holds those more often.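 48-hour exposure, single concentration, 96-well plates; percent growth endpoint where 0 means no net growth. Active: below 10.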 A number with no mark means an inactive call. Active and inactive are the calls of the source.

In the case of `S=c1[nH]c(=S)c2c(-c3ccccc3)c(-c3ccccc3)oc2[nH]1`, the growth in the test on NCI-H23 lung is 97.8%; in the test with NCI-H226 lung it was 92.7%; in the test with NCI-H322M lung, 118%; in the test with HOP-62 NSCLC, 92.6%; in the test with NCI-H460 lung, 108%; in the test on HOP-92 NSCLC it was 100%. The growth with NCI-H522 lung was 97.5%; with A549/ATCC NSCLC, 95.7%; in the test with 786-0 renal, 103%; in the test on COLO 205 colon, 120%.
`CCCCNC(=O)Oc1ccc(/C(=C(/C)Cc2ccc(OC)cc2)c2ccc(OCCN3CCCCC3)cc2)cc1`: the growth in the test on NCI-H23 lung is 81.6%; in the test on NCI-H226 lung it was 90.5%; with NCI-H322M lung, 92%; with HOP-62 NSCLC, 84.1%; in the test on NCI-H460 lung, 33.6%; in the test on HOP-92 NSCLC it was 63.4%. In addition, the growth is 81.2% in the test with NCI-H522 lung, 61% in the test on A549/ATCC NSCLC, 66.7% with 786-0 renal and 34.9% in the test on COLO 205 colon.
Consider `O=C(c1c[nH]c2ccccc12)c1n[nH]c(=S)n1-c1cccc(Br)c1`, for which the growth in the test with NCI-H23 lung is 87.2%; in the test with NCI-H226 lung, 83.1%; in the test on NCI-H322M lung it was 77.7%; in the test on HOP-62 NSCLC it was 81.7%; in the test on NCI-H460 lung, 75%; in the test on HOP-92 NSCLC, 84.2%. Further, the growth is 80% with NCI-H522 lung, 86.5% in the test on A549/ATCC NSCLC, 103% in the test on 786-0 renal and 99% with COLO 205 colon.
For `COc1ccc(C(=O)Cn2c(C(=O)c3ccc(Cl)cc3)nc3ccccc32)cc1`, the growth in the test on NCI-H23 lung was 78.3%; in the test with NCI-H226 lung it was 87.4%; in the test with NCI-H322M lung, 89.7%; with HOP-62 NSCLC it was 81.8%; with NCI-H460 lung, 86.9%; in the test on HOP-92 NSCLC it was 59.3%. Moreover, the growth in the test with NCI-H522 lung was 14.8%; in the test on A549/ATCC NSCLC, 68.1%; in the test on 786-0 renal, 64.6%; in the test with COLO 205 colon it was 111%.
With `CC(=O)c1sc2sc(C(C)=O)c(C)c2c1C`, the growth is 101% in the test on NCI-H23 lung; 42.5% in the test with NCI-H226 lung; 99% with NCI-H322M lung; 80.3% in the test on HOP-62 NSCLC; 97.9% in the test with NCI-H460 lung; 91.1% in the test with HOP-92 NSCLC. Further, the growth in the test on NCI-H522 lung is 76.6%; in the test with A549/ATCC NSCLC, 74.8%; in the test on 786-0 renal, 89.2%; in the test with COLO 205 colon, 114%.
As to `CCN1C(=O)N(CC)C2C1NC(=S)N2/N=C/c1ccc(C(F)(F)F)cc1` (stereo not given), the growth is 79.8% in the test with NCI-H23 lung; 74.2% with NCI-H226 lung; 82.5% in the test on NCI-H322M lung; 71.2% in the test with HOP-62 NSCLC; 75.6% in the test on NCI-H460 lung; 50.6% in the test on HOP-92 NSCLC. Further, the growth with NCI-H522 lung was 48.2%; in the test on A549/ATCC NSCLC it was 39.8%; with 786-0 renal, 79.7%; in the test with COLO 205 colon, 80.7%.
For `COc1cccc(/C=C/C(=O)c2cccc(Nc3nc(Nc4ccccc4)nc(Nc4ccccc4)n3)c2)c1`, the growth in the test with NCI-H23 lung is 82.2%; in the test on NCI-H226 lung, 94.2%; in the test with NCI-H322M lung, 86.6%; in the test with HOP-62 NSCLC, 79.2%; in the test with NCI-H460 lung it was 91.9%; in the test with HOP-92 NSCLC, 17.7%. Besides, the growth in the test on NCI-H522 lung is 85.6%; in the test on A549/ATCC NSCLC, 68.5%; with 786-0 renal it was 89%; with COLO 205 colon, 87.5%.
`CCOC(=O)c1c(C)nc2c(c1N)CC(=O)N2Cc1ccc(OC)cc1`: the growth in the test with NCI-H23 lung was 33.7%; in the test on NCI-H226 lung it was 17.4%; in the test on NCI-H322M lung, 41%; in the test with HOP-62 NSCLC it was -7.19% (active); with NCI-H460 lung it was 5.12% (active); in the test on HOP-92 NSCLC, -4.45% (active). Further, the growth is -1.06% (active) in the test with NCI-H522 lung, 25.8% in the test on A549/ATCC NSCLC, 6.69% (active) with 786-0 renal and 95.4% in the test with COLO 205 colon.
In the case of `CCOC(=O)c1cnc2c(N=Nc3ccc(OC)cc3)c(N)nn2c1N`, the growth with NCI-H23 lung is 98.8%; with NCI-H226 lung, 99.7%; with NCI-H322M lung, 97.9%; in the test on HOP-62 NSCLC, 104%; with NCI-H460 lung it was 103%; in the test on HOP-92 NSCLC it was 113%. Also, the growth in the test with NCI-H522 lung is 86.8%; with A549/ATCC NSCLC, 95%; in the test on 786-0 renal, 104%; in the test on COLO 205 colon it was 106%.
As for `COc1ccc(N2CCC(=S)NC2=S)cc1`, the growth in the test with NCI-H23 lung is 99.2%; in the test on NCI-H226 lung, 86.4%; with NCI-H322M lung, 105%; with HOP-62 NSCLC it was 108%; in the test with NCI-H460 lung it was 107%; in the test on HOP-92 NSCLC, 104%. Further, the growth in the test on NCI-H522 lung was 87.4%; in the test on A549/ATCC NSCLC, 99.8%; in the test with 786-0 renal it was 103%; in the test on COLO 205 colon, 108%.
`COc1ccc2c(c1)c(-c1nc(-c3c[nH]c4ncccc34)cs1)cn2CCCN1CCOCC1`: the growth in the test on NCI-H23 lung was 56.6%; in the test on NCI-H226 lung, 45.4%; in the test on NCI-H322M lung it was 42.1%; with HOP-62 NSCLC, 28.9%; in the test on NCI-H460 lung, 25.7%; in the test on HOP-92 NSCLC it was 27.9%. Further, the growth in the test on NCI-H522 lung was 26.3%; in the test with A549/ATCC NSCLC it was 42%; in the test with 786-0 renal it was -24.3% (active); in the test with COLO 205 colon, -38.5% (active).
For the compound `COc1ccc(C(=O)Cn2c(C(=O)c3ccc(OC)cc3)nc3ccccc32)cc1`, the growth with NCI-H23 lung was 50.5%; in the test with NCI-H226 lung, 37.4%; with NCI-H322M lung it was 76.6%; with HOP-62 NSCLC it was 37.8%; in the test on NCI-H460 lung, 10.5%; in the test with HOP-92 NSCLC it was 45.2%. Further, the growth was -27.7% (active) in the test with NCI-H522 lung, 41.3% in the test with A549/ATCC NSCLC, 36.3% with 786-0 renal and 38.8% in the test on COLO 205 colon.
For the compound `C#CC#CC#CC#CC#CC#CC#CC#CC[C@@H]1OC[C@@H](COC(=O)O[C@@H](C(=O)O[C@H]2C[C@@]3(O)[C@@H](OC(=O)c4ccccc4)[C@@H]4[C@]5(OC(C)=O)CO[C@@H]5C[C@H](O)[C@@]4(C)C(=O)[C@H](OC(C)=O)C(=C2C)C3(C)C)[C@@H](NC(=O)c2ccccc2)c2ccccc2)O1`, the growth in the test on NCI-H23 lung was 27.1%; in the test on NCI-H226 lung, 32.3%; in the test on NCI-H322M lung, 23.5%; in the test on HOP-62 NSCLC, 95.2%; with NCI-H460 lung, 99.7%; in the test on HOP-92 NSCLC it was 42.9%. Moreover, the growth in the test with NCI-H522 lung is 92.4%; in the test with A549/ATCC NSCLC, 94.7%; with 786-0 renal, 16.3%; in the test on COLO 205 colon it was 108%.
As to `Cc1ccc(-c2nc(SCc3nc4cc(Cl)c(Cl)cc4[nH]3)[nH]c(=O)c2C#N)cc1`, the growth is 99.2% in the test on NCI-H23 lung; 103% in the test on NCI-H226 lung; 101% with NCI-H322M lung; 91.9% in the test on HOP-62 NSCLC; 112% in the test with NCI-H460 lung; 104% with HOP-92 NSCLC. Moreover, the growth in the test on NCI-H522 lung was 89.1%; with A549/ATCC NSCLC it was 93.1%; in the test on 786-0 renal it was 94.5%; in the test with COLO 205 colon it was 107%.
For the compound `Cc1ccc(S(=O)(=O)N2CCC(=O)c3ccccc32)cc1`, the growth in the test on NCI-H23 lung was 85%; in the test on NCI-H226 lung it was 93.9%; with NCI-H322M lung, 89.3%; in the test with HOP-62 NSCLC it was 80.8%; in the test on NCI-H460 lung it was 86.5%; in the test on HOP-92 NSCLC, 80.8%. Moreover, the growth in the test on NCI-H522 lung was 84%; with A549/ATCC NSCLC it was 102%; in the test on 786-0 renal, 93.7%; with COLO 205 colon, 76.4%.
Turning to `CN(C)c1ccc(/C=C(\C#N)c2cc3ccccc3[nH]2)cc1`, the growth is 28.4% with NCI-H23 lung; 70.8% in the test with NCI-H226 lung; 38.4% in the test with NCI-H322M lung; 28.7% in the test with HOP-62 NSCLC; 13.3% in the test on NCI-H460 lung; 26.4% in the test on HOP-92 NSCLC. The growth in the test on NCI-H522 lung was -9.55% (active); with A549/ATCC NSCLC it was 41.4%; with 786-0 renal, 32.9%; in the test with COLO 205 colon, 4% (active).
As to `NS(=O)(=O)c1ccc(NC(=O)/C(=C\c2ccc(Cl)cc2Cl)NC(=O)c2ccccc2)cc1`, the growth in the test with NCI-H23 lung is 107%; in the test on NCI-H226 lung it was 103%; with NCI-H322M lung, 102%; in the test with HOP-62 NSCLC, 95.7%; in the test with NCI-H460 lung, 105%; in the test with HOP-92 NSCLC, 87%. Besides, the growth with NCI-H522 lung was 80.3%; with A549/ATCC NSCLC, 105%; in the test with 786-0 renal it was 104%; in the test on COLO 205 colon, 110%.
